Results published in PubChem BioAssay AID504374 (National Center for Advancing Translational Sciences (NCATS), 2011).
Values joined by “and” are separate entries in the source; they are usually repeats but may differ in a detail not shown here. Equal entries are not always repeated. Screen size: about 1,500 compounds; about 100 (6.7%) were called active. Where a call stands in place of a potency, no number is given. Another 7% or so got no clear call; they are omitted. Calls follow the shape of the dose curve; as a rule, active = well fitted inhibition curve with a large enough effect; inconclusive = small, poorly fitted or top-dose-only effect, or effect the other way; inactive = flat fitted curve, though single readings scatter. This excerpt belongs to a sample that is enriched for actives.

Molecular target: Runt-related transcription factor 1 (Homo sapiens) + Core-binding factor subunit beta (Homo sapiens) (UniProt Q01196+Q13951)
Sequence (Q01196 whole entry, looked up): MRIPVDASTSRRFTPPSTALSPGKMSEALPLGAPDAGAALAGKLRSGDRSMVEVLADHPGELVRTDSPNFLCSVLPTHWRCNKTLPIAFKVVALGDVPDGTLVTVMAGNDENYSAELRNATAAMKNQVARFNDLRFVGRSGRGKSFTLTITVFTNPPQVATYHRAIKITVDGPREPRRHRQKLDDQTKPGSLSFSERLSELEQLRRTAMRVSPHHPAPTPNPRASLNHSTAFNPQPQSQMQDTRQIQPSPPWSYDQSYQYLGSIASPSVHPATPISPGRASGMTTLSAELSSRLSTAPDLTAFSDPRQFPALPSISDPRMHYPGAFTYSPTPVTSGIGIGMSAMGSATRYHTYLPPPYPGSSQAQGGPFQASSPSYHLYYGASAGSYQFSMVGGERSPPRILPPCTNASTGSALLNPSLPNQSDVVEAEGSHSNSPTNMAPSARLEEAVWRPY
Sequence (Q13951 whole entry, looked up): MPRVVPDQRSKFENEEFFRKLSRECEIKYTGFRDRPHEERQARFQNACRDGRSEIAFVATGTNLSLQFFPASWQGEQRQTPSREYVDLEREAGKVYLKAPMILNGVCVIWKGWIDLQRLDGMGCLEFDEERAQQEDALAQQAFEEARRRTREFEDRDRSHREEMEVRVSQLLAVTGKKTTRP
Assay: qHTS Assay for Compounds Blocking the Interaction Between CBF-beta and RUNX1 for the Treatment of Acute Myeloid Leukemia: Hit Validation; also: nearly all actives have a fitted effect of over 60% in size
Conditions: AlphaScreen CBFb-His/RUNX1-biotin binding; series mostly up to 59.8 µM
Text: NIH Chemical Genomics Center [NCGC]
NIH Molecular Libraries Probe Production centers Network [MLPCN]
Assay Submitter (PI): Paul Liu
Core Binding Factor (CBF) abnormalities are associated with 20-25% of all acute myeloid leukemias (AML), of which 5-10% are further sub classified as acute myelomonocytic leukemia with eosinophilia, also known as M4Eo in the FAB classification scheme. This subtype of leukemia is usually associated with chromosome 16 inversion (p13:q22). Chromosome 16 inversion results in formation of the fusion oncogene CBFB-MYH11, which encodes the fusion protein CBF-beta-SMMHC.
It has been hypothesized that the interference of CBF-beta and RUNX1 binding could have therapeutic implications for patients with CBF mediated leukemias. We developed a CBF-beta and RUNX1 binding assay in AlphaScreenTM format and optimized it for high throughput screening to search for inhibitors. The goal of this project is to screen MLPCN's compound collection (MLSMR) for identifying the inhibitors of the interaction between CBF-beta and RUNX1 proteins as research probes. If these probes work well in the animal models, the ultimate goal of this project is to development a new drug treatment for this disease.
This assay can not be used to assess how apparent inhibitors interfere with protein binding, and whether inhibitors specifically bind to either protein. Disruption of this protein-protein interaction, through any mechanism, is the intended target activity.
The present data set was run to confirm the activity of hits from the primary screen.
NCGC Assay Protocol Summary:
Step, Parameter, Description
(1) Reagent, 3 uL CBFb-His/RUNX1-biotin mix incubated together for 20 minutes at room temperature (30 nM each)
(2) Compound or control, 23 nL compound stock solution
(3) Incubation, 15 minutes at Room temperature
(4) Reagent, 1 uL 50 ng each of beads (Nickel beads and streptavidin beads)
(5) Incubation, 90 minutes at Room temperature
(6) Detection, Excitation=365 nm Emission=440 nm, Envision reader in AlphaScreenTM mode
Keywords: MLSMR, MLPCN, NIH Roadmap, qHTS, NCGC, Core binding factor, CBF, CBF-beta, Acute myeloid leukemia
Potency is read from the fitted curve at half-maximal effect.

| SMILES | Potency |
| --- | --- |
| CC(C)[C@H]1C(=O)N2CCC[C@H]2[C@]2(O)O[C@](NC(=O)[C@@H]3C=C4c5cccc6[nH]cc(c56)C[C@H]4N(C)C3)(C(C)C)C(=O)N12 | 6.87 µM (active) |
| O=C(O)CCCCC1SCC2NC(=O)NC21 (stereo not drawn) | 0.0562 µM (active) |
| Cc1cccc(N2C(=O)NC(=O)/C(=C\c3ccc(N4CCOCC4)cc3)C2=O)c1 | inactive |
| CC(=O)Nc1ccc([As](=O)(O)c2ccc([N+](=O)[O-])cc2)cc1 | inactive |
| CCC(=NCc1ccco1)c1c(O)n(-c2ccccc2C)c(=O)[nH]c1=O | inactive |
| Clc1ccccc1CN1CCN(c2cccc3[nH]ccc23)CC1 | inactive |
| CCC(=NCc1cccnc1)c1c(O)n(-c2ccccc2C)c(=O)[nH]c1=O | inactive |
| O=c1c2ccccc2nc(Cc2cccc([N+](=O)[O-])c2)n1-c1ccc(O)cc1 | inactive |
| CC(C)OP(=O)(Oc1ccc(C(O)C(Cl)(Cl)Cl)cc1)OC(C)C (stereo not drawn) | inactive |
| O=C1C=CC(=O)c2c(O)cccc21 | 4.47 µM (active) |
| Cc1cccc(-n2c(O)c(/C=N/Nc3nc4c(c(=O)n(C)c(=O)n4C)n3C)c(=O)[nH]c2=S)c1 | 0.891 µM (active) |
| CNC(=O)O/N=C(\C)Cc1nnn(-c2cc(C)on2)n1 | inactive |
| CCCCn1c(O)c(C(CC)=NCCCn2ccnc2)c(=O)[nH]c1=O | inactive |
| CCC1(C(=O)c2ccc(C)cc2)C2c3ccccc3OC(=O)C21C(=O)O (stereo not drawn) | inactive |
| CC(=O)CC(c1ccccc1[N+](=O)[O-])c1c(O)c2ccccc2oc1=O (stereo not drawn) | inactive |
| COP(=O)(Cc1ccc(C#N)o1)OC | inactive |
| CN(N=O)c1cc(O)ccc1O | inactive |
| N=Cc1c(O)n(-c2ccccc2)c(=O)n(-c2ccccc2)c1=O | inactive |
| CCCCn1c(O)c(/C=N/N2CCOCC2)c(=O)[nH]c1=S | inactive |
| CCOC(=O)C(O)(c1ccc(NC(=O)c2ccc(Cl)c(Cl)c2)cc1)C(F)(F)F (stereo not drawn) | inactive |
| Cc1cc(C(=O)Nc2ccccc2)nn1C(C)(C)C | inactive |
| Cc1onc(-c2c(Cl)cccc2Cl)c1C(=O)Nc1ccc2c(C(F)(F)F)cc(=O)oc2c1 | inactive |
| CN(N=O)c1ccc(O)c(O)c1 | 1.26 µM (active) |
| C/C=C/CC1(CC)C(=O)NC(=S)NC1=O | inactive |
| CCN1CCc2ccccc2C1 | inactive |

| SMILES | Potency |
| --- | --- |
| CCC(=NCc1cc(OC)cc(OC)c1)c1c(O)n(C2CCCCC2)c(=O)[nH]c1=O | inactive |
| CCCCc1ccc(C(=O)O)nc1 | 6.31 µM (active) |
| CCCCn1c(O)c(/C=C2/C=CC=N2)c(=O)[nH]c1=O | inactive |
| C=CCn1c(O)c(C(C)=NCC2CCCO2)c(=O)[nH]c1=O (stereo not drawn) | inactive |
| CCOC(=O)[C@]1(C#N)[C@@H]2C=CC(C(N)=O)=CN2[C@@H](C(N)=O)[C@@H]1c1ccc(F)cc1 | inactive |
| Cn1c(O)c(C(=Nc2ccc(F)cc2)c2ccccc2)c(=O)n(C)c1=O | inactive |
| CC(C)C(N)C(=O)OCCOCn1cnc2c(=O)[nH]c(N)nc21 (stereo not drawn) | 0.705 µM (active) |
| CNC(=O)Oc1ccc(N(C)C)cc1C(C)C | inactive |
| O=C1/C(=C\c2cccnc2)N2CCC1CC2 | inactive |
| Cn1c(O)c(C=NCCN2CCN(C(=O)Nc3ccccc3)CC2)c(=O)n(C)c1=O | inactive |
| CN1C(=O)C(=Cc2cccnc2)C(=O)N(C)C1=O | inactive |
| CC[n+]1c(-c2ccccc2)c2cc(N)ccc2c2ccc(N)cc21 | 0.499 µM (active) |
| CCN1CCN(c2nc([N+](=O)[O-])nn2C)CC1 | inactive |
| CCCC(=O)c1ccc(CP(=O)(OCC)OCC)o1 | inactive |
| CCn1c(O)c(C=NCCN2CCOCC2)c(=O)[nH]c1=S | inactive |
| C[C@H]1CC[C@H]2NCCN[C@H]2C1 | inactive |
| CN1CCN(c2nc(N)cc(=O)[nH]2)CC1 | inactive |
| O=c1[nH]c(=S)n(-c2ccc(F)cc2)c(O)c1/C=N/N1CCOCC1 | inactive |
| O=c1[nH]c(=S)[nH]c(O)c1/C=N/N1CCOCC1 | inactive |
| O=C(O)COc1ccccc1/C=C1\C(=O)NC(=O)N(CCC2=CCCCC2)C1=O | inactive |
| Cc1nc(SCc2c(Cl)cccc2Cl)nc(OC(=O)N(C)C)c1C | inactive |
| CCCC(=O)c1cc(CP(=O)(OCC)OCC)oc1C | inactive |
| CCCCCCn1c(O)c(C=Nc2ccccc2N2CCOCC2)c(=O)[nH]c1=S | inactive |
| CCC(C)n1c(O)c(C=NCCc2ccccc2)c(=O)[nH]c1=S (stereo not drawn) | inactive |
| Cc1ccc(-n2c(O)c(C=N)c(=O)n(-c3ccc(C)cc3)c2=O)cc1 | inactive |

| SMILES | Potency |
| --- | --- |
| CC(C)(C)n1cc(C(=O)c2ccccc2)cc1-c1ccccc1 | inactive |
| CCCCCCn1c(O)c(/C=N/N2CCCCCC2)c(=O)[nH]c1=O | inactive |
| CC(C)C[C@H]1C(=O)N2CCCC2[C@]2(O)O[C@](NC(=O)[C@@H]3C=C4c5cccc6[nH]cc(c56)CC4N(C)C3)(C(C)C)C(=O)N12 (stereo partly drawn) | 7.91 µM (active) and 7.05 µM (active) |
| COc1cc(CN=Cc2c(O)n(C(C)(C)C)c(=O)[nH]c2=O)cc(OC)c1 | inactive |
| COc1cccc(C(=O)N2CCC3(CC2)OCCO3)c1 | inactive |
| Cn1c(O)c(C(=Nc2ccc(F)cc2)c2ccccc2Cl)c(=O)n(C)c1=O | inactive |
| COCc1cc(OC(=O)N(C)C)nc(-c2ccc(C)c(Cl)c2)n1 | inactive |
| O=C(OCC1O[C@@H](OC(=O)c2cc(O)c(O)c(O)c2)[C@@H](OC(=O)c2cc(O)c(O)c(O)c2)[C@@H](OC(=O)c2cc(O)c(O)c(O)c2)[C@@H]1OC(=O)c1cc(O)c(O)c(O)c1)c1cc(O)c(O)c(O)c1 (stereo partly drawn) | 0.0631 µM (active) |
| COCc1cc(OC(=O)N(C)C)nc(-c2ccccc2)n1 | inactive |
| CC[N+](C)(CC)CCC[n+]1c(-c2ccccc2)c2cc(N)ccc2c2ccc(N)cc21 | 1.12 µM (active) |
| CCC(=Nc1cccc(C(F)(F)F)c1)c1c(O)n(C)c(=O)n(C)c1=O | inactive |
| Cc1cc(OC(=O)N(C)C)nc(-c2ccc(C)c(Cl)c2)n1 | inactive |
| CCn1nc(-c2ccccc2)nc2c(=O)n(C)c(=O)nc1-2 | 1.12 µM (active) |
| Cn1c(O)c(/C=N/N2CCOCC2)c(=O)[nH]c1=S | inactive |
| COc1ccc(CN2C(=O)NC(=O)/C(=C/c3ccc(OC)c(OC)c3OC)C2=O)cc1 | inactive |
| NC(Cc1cc(O)c(O)cc1O)C(=O)O (stereo not drawn) | 2.51 µM (active) |
| CCOP(=O)(Cc1cc(C(C)=O)c(C)o1)OCC | inactive |
| C=CCn1c(O)c(C(C)=Nc2ccc3c(c2)CCC3)c(=O)[nH]c1=O | inactive |
| O=c1[nH]c(=S)[nH]c(O)c1N=Nc1cccc(S(=O)(=O)N2CCOCC2)c1 | inactive |
| CC(C)[C@@]1(NC(=O)[C@H]2CC3c4cccc5[nH]cc(c45)C[C@H]3N(C)C2)O[C@@]2(O)C3CCCN3C(=O)[C@@H](Cc3ccccc3)N2C1=O (stereo partly drawn) | 25 µM (active) |
| CCCCNC(=O)Oc1c(Br)cc2sc(=O)oc2c1Br | 6.12 µM (active) |
| CC1CN=C(Nc2ccc(F)c(Cl)c2)S1 (stereo not drawn) | inactive |
| Cc1cc(OC(=O)N(C)C)nc2c1c(C)nn2C | inactive |
